Several values for one entry are separate records, joined by “and”; a condition that tells them apart may be missing. Equal entries are not always repeated. Inconclusive results are not listed. A number with no mark means an inactive call. The call rests on the fitted dose curve; in most records, active means well fitted activation curve with a large enough effect in the signal ratio (not every such curve was filed as active); inconclusive means small, poorly fitted or top-dose-only effect, or a change in a side signal; inactive means flat fitted curve, though single readings scatter; the % refers to the signal ratio.

The experiment in a line: qHTS assay for small molecule activators of the p53 signaling pathway (AID 651743). Further: series mostly up to about 92 µM; % of control where 0% means no effect. The following applies: HCT-116 p53RE-bla, beta-lactamase FRET ratio, 16 h; activation: stronger effect = higher value. The essentials:
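Agonist-mode quantitative HTS in HCT-116 cells carrying a p53-response-element beta-lactamase reporter; 16 h compound treatment at 37 C, then FRET substrate loading for 2 h at room temperature and fluorescence read.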
(In general: qHTS replaces the single test concentration by a dilution series.)
With `CCOc1ccc(NC(C)=O)cc1`, the activation was -2.67% and -5.43%.

For `COc1ccc(C(Cl)=C(c2ccc(OC)cc2)c2ccc(OC)cc2)cc1`, the activation was 2.35%.

In the case of `C/C=C/c1ccc(O)c(OC)c1`, the activation is -3.74% and -0.0356%.

As for `CCCN(CCC)S(=O)(=O)c1ccc(C(=O)O)cc1`, the activation is -0.245% and -0.015%.

In the case of `CCCCOC(=O)CC(CC(=O)OCCCC)(OC(C)=O)C(=O)OCCCC`, the activation was -5.7%.

On to `C#C[C@]1(O)CC[C@H]2[C@@H]3CCC4=Cc5oncc5C[C@]4(C)[C@H]3CC[C@@]21C`, for which the activation was -3.96%.

For `CCCCCCCCCCCCCC(=O)OC(C)C`, the activation was -0.604%.

In the case of `CCOc1ccccc1C(N)=O`, the activation was 1.59%.

On to `CCCCCCCCOc1ccc(C(=O)c2ccccc2)c(O)c1`, for which the activation was -0.0929%.

Turning to `COc1cc([C@H]2Oc3cc([C@H]4Oc5cc(O)cc(O)c5C(=O)[C@@H]4O)ccc3O[C@@H]2CO)ccc1O`, the activation is -9.47%.

Regarding `O=C(O)c1ccc(S(=O)(=O)N(Cl)Cl)cc1`, the activation was -0.128%.

As for `CC(C)(C)CC(C)(C)c1ccc(O)c(-n2nc3ccccc3n2)c1`, the activation is -5.96%.

On to `CCCCC(CC)COC(=O)c1ccc(N(C)C)cc1` (stereo unspecified), for which the activation was 0.436% and -4.01%.

For `NCCNc1cccc2ccccc12`, the activation was 1.04%.

For `NC(=O)c1ccccc1O`, the activation is -1.87%.

As to `COc1ccc(C(=O)c2ccccc2)c(O)c1`, the activation was -2.61% and -3.01%.

The values are drawn from PubChem BioAssay (NCATS).
